Source: PubChem BioAssay AID720597 (Broad Institute, 2013)
Entries with a potency or affinity are not part of this list. Activity calls are given as the source filed them.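 Rule for the calls: active = fitted half-maximal dose no more than twice the top valid tested dose, for compounds that lower signal; inconclusive = fit invalid, or curve flat with activity between -70 and -30; inactive = potency past limit, curve flat within ±30, or signal increasing.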

target: NAD-dependent protein deacylase sirtuin-5, mitochondrial (Homo sapiens) (UniProt Q9NXA8); experiment: blockers of sirtuin-5 peptide desuccinylation – biochemical, fluorescence imaging, cherry-pick, set 6, dose response (AID 720597); conditions: Purified SirT5, succinyl-peptide-AMC/trypsin fluorescence; series mostly up to 15 µM;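 note: lower AMC signal can also come from blocking the trypsin step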
Sequence (Q9NXA8 whole entry, looked up): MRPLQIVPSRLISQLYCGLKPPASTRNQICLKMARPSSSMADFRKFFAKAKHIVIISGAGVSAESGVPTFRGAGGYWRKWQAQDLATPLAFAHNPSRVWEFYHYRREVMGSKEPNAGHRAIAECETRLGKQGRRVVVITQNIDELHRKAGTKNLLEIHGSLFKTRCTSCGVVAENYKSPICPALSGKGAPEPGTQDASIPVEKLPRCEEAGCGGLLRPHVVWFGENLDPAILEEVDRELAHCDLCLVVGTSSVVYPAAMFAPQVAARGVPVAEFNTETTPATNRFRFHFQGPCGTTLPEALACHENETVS

outcome, inactive:
CCCC#Cc1ccc([C@H]2[C@H]3CN(S(=O)(=O)Cc4ccccc4)CCCCN3[C@H]2CO)cc1
C[C@H]1CN([C@@H](C)CO)S(=O)(=O)c2ccc(C#CC3CCCC3)cc2O[C@@H]1CN(C)C(=O)Nc1cc(F)ccc1F
C[C@@H]1CCCCO[C@@H](CN(C)C(=O)Nc2ccc(C(F)(F)F)cc2)[C@@H](C)CN([C@H](C)CO)C(=O)c2cc(NS(=O)(=O)c3ccc(Cl)cc3)ccc2O1
COc1ccc(S(=O)(=O)N[C@H]2C=C[C@@H](CC(=O)NCCc3ccncc3)O[C@H]2CO)cc1
CO[C@H]1CN(C)C(=O)c2ccc(NC(C)=O)cc2OC[C@H](C)N(Cc2nccs2)C[C@@H]1C
COCC(=O)N(C)C[C@H]1[C@H](c2ccccc2)[C@@H](CO)N1C(=O)Cc1ccncc1
CS(=O)(=O)N(CC(=O)NC1CCCC1)c1cccc(F)c1
COc1ccc(C#Cc2ccc([C@@H]3[C@H]4CN(C(=O)c5cccnc5)CC(=O)N4[C@H]3CO)cc2)cc1
C/C=C/c1ccc([C@@H]2[C@@H](CO)N(C(C)=O)[C@H]2CN(C(=O)COC)C(C)C)cc1
C[C@@H]1CN([C@@H](C)CO)S(=O)(=O)c2ccc(/C=C/c3ccccc3)cc2O[C@@H]1CN(C)C(=O)NC1CCCCC1
COc1ccc(NC(=O)N(C)C[C@@H]2Oc3cc(C#CCC(C)C)ccc3S(=O)(=O)N([C@H](C)CO)C[C@H]2C)cc1
C[C@@H]1CN([C@@H](C)CO)C(=O)c2cc(C#CC3CCCCC3)cnc2O[C@H]1CN(C)S(=O)(=O)c1cccc(F)c1
C[C@@H]1CN([C@H](C)CO)C(=O)c2c(c3ccccc3n2C)-c2ccccc2CO[C@H]1CN(C)Cc1cccc2c1OCCCO2
COc1cccc(S(=O)(=O)N(C)C[C@@H]2Oc3ncc(-c4cccc(C(F)(F)F)c4)cc3C(=O)N([C@H](C)CO)C[C@@H]2C)c1
C[C@H](CO)N1C[C@H](C)[C@@H](CN(C)Cc2ccccc2F)Oc2cc(C#CC3CC3)ccc2S1(=O)=O
C[C@@H]1CCCCO[C@H](CN(C)Cc2ccc(C(F)(F)F)cc2)[C@H](C)CN([C@H](C)CO)C(=O)c2cc(NC(=O)c3ccncc3)ccc2O1
CN(C)CC#Cc1ccc([C@@H]2[C@@H](CO)N3CCCCN(C(=O)CN(C)C)C[C@H]23)cc1
CO[C@H]1CN(C)C(=O)c2cc(NS(=O)(=O)c3ccc(Oc4ccccc4)cc3)ccc2OC[C@H](C)NC[C@H]1C
C[C@@H]1CN([C@@H](C)CO)C(=O)c2cc(NS(=O)(=O)c3ccc(F)cc3)ccc2O[C@@H](C)CCCCO[C@H]1CN(C)Cc1ccc(C(F)(F)F)cc1
CN(C)C(=O)c1cccc(-c2ccc(C3[C@@H]4CN(C(=O)c5ccccn5)C[C@H]3N4)cc2)c1 (some centres undefined)
COc1ccc(S(=O)(=O)N(C)C[C@@H]2OCCCC[C@H](C)Oc3ccc(NS(=O)(=O)c4ccc(F)cc4)cc3C(=O)N([C@H](C)CO)C[C@H]2C)cc1
O=C(NC1CCCC1)N1CCCCN2[C@H](C1)[C@H](c1ccc(/C=C/c3ccccc3)cc1)[C@@H]2CO
Cc1cccc(-c2ccc([C@@H]3[C@@H](CO)N4C(=O)CN(S(=O)(=O)c5cccc(F)c5)C[C@@H]34)cc2)c1
COc1ccc(NC(=O)N(C)C[C@H]2Oc3cc(C#CCC(C)C)ccc3S(=O)(=O)N([C@H](C)CO)C[C@H]2C)cc1
COc1ccc(CN(C)C[C@@H]2Oc3ccc(NC(=O)Nc4ccc(OC)cc4)cc3C(=O)N([C@@H](C)CO)C[C@H]2C)cc1
O=C(c1cnccn1)N1CC(=O)N2[C@H](CO)[C@@H](c3ccc(C4=CCCCC4)cc3)[C@@H]2C1
Cc1ccccc1-c1ccc2c(c1)O[C@@H](CN(C)C(=O)Nc1ccc(F)cc1)[C@@H](C)CN([C@@H](C)CO)S2(=O)=O
C[C@H](CO)N1C[C@H](C)[C@H](CN(C)S(=O)(=O)c2cccs2)Oc2c(NC(=O)C3CCCCC3)cccc2C1=O
COc1ccccc1-c1ccc2c(c1)O[C@H](CN(C)S(=O)(=O)c1ccccc1)[C@@H](C)CN([C@@H](C)CO)S2(=O)=O
C[C@@H]1CN([C@@H](C)CO)C(=O)c2cccc(NS(=O)(=O)c3ccc(F)cc3)c2O[C@H]1CN(C)C(=O)Nc1ccccc1
COc1ccc(CN(C)C[C@@H]2Oc3ccc(NC(=O)CCC(F)(F)F)cc3C(=O)N([C@H](C)CO)C[C@H]2C)cc1
COc1ccccc1NC(=O)N[C@H]1CC[C@@H](CCNS(=O)(=O)c2ccc(F)cc2)O[C@@H]1CO
CN(C)CC(=O)N1[C@H](CO)[C@@H](c2ccccc2)C12CN(C(=O)C1CCCC1)C2
CCCC#Cc1ccc2c(c1)O[C@@H](CN(C)C(=O)c1ccccc1F)[C@@H](C)CN([C@H](C)CO)S2(=O)=O
C[C@@H]1CN([C@H](C)CO)C(=O)c2cc(-c3ccc(F)cc3)cnc2O[C@H]1CN(C)C(=O)Cc1ccccn1
CCCC(=O)Nc1ccc2c(c1)OC[C@H](C)N(Cc1ccccc1)C[C@@H](C)[C@H](OC)CN(C)C2=O
C[C@H](CO)N1C[C@H](C)[C@H](CN(C)Cc2ccc(-c3ccccc3)cc2)Oc2cc(C#C[C@@H](C)O)ccc2S1(=O)=O
COc1ccc(C#Cc2ccc([C@H]3[C@H]4CN(C(=O)c5cccnc5)CC(=O)N4[C@H]3CO)cc2)cc1
CS(=O)(=O)N1[C@@H](CO)[C@@H](c2ccccc2)C12CN(C(=O)c1ccccc1F)C2
